# Data reported in ChEMBL document CHEMBL3433997, “St. Jude Leishmania screening dataset” (2016).
# Biological target: Glucose transporter (Leishmania mexicana) (UniProt O61059)
# Assay: ST_JUDE_LEISH: Cytotoxicity at 2uM final concentration against transgenic Leishmania Mexicana promastigotes LmGT2 that are glucose transport deficient and complemented with the L. Mexicana glucose transporter 2. Activity is measured by DNA content using SYBR green in vitro
# Type: functional
row,Structure (SMILES),inhibition
1,Cc1cc(O)nc(NC(=N)NOCc2ccccc2)n1,1.07%
2,O=C(N[C@H]1CCN(Cc2ccc(OCCN3CCNCC3)c(Cl)c2)C1)c1ccc(Cl)c(Cl)c1,-2.23%
3,O=[N+]([O-])c1cc(/C=N/Nc2nc3nonc3nc2Nc2ccc(F)cc2)c(Cl)cc1Cl,-0.83%
4,CSc1nc2nc(C)c(Cc3cccc(C(F)(F)F)c3)c(C)n2n1,-1.61%
5,CCc1cc(-c2onc(C(F)(F)F)c2-c2ccccc2)c(O)cc1OC,7.43%
6,Cc1sc2ncnc(Sc3nnc(N)s3)c2c1C,1.09%
7,CCOC(=O)c1cn(CC)c2cc(N3CCCCCC3)c(F)cc2c1=O,3.87%
8,Cc1ccccc1Cc1cccc(/N=C(\N)Nc2ccc(Cl)cc2)n1,2.51%
9,COc1ccccc1CCNC(=O)c1cc(Br)cc(N2CCN(c3ccncc3)CC2)c1,0.04%
10,O=C(Nc1cccc(-c2nn3ccccc3c2-c2ccnc(Nc3ccc(Cc4ccncc4)cc3)n2)c1)c1c(F)cccc1F,13.2%
11,CCC(C)CN1C(=O)C(c2ccccc2)(c2ccccc2)N=C1N (stereo not given),2.04%
12,O=S(=O)(NCCN1CCCC1)c1ccc(-c2cccc(CNC3Cc4ccccc4C3)c2)cc1,6.15%
13,COc1ccc(NS(=O)(=O)c2ccc(C(=O)Nc3ccc(C(F)(F)F)cc3)cc2)cc1N1CCN(CC2CC2)CC1,-7.4%
14,COc1ccc(CC2(c3ccc(F)cc3)N=C(N)N(CCCc3ccccc3)C2=O)cc1 (stereo not given),4.39%
15,O=C(CCCCCNC(=O)c1ccc(O)c(-c2ccc(Cl)c(Cl)c2)c1)NC1CCCc2ccccc21 (stereo not given),2.15%
16,CCOc1cc(Cc2cnc(N)nc2N)cc(OC)c1OC,-0.04%
17,COc1ccc(CCNC(=O)c2cc3c(=O)n4cccc(C)c4nc3n(C)c2=N)cc1,15.2%
18,CN(C)Cc1ccc(-c2ccc3ccnc(N)c3c2)cc1,1.95%
19,CCOc1cc(Cc2cnc(N)nc2N)ccc1OC,-0.73%
20,O=C(NCc1cccc(F)c1)Nc1cccc(-c2cccc(-c3nc4ccccc4[nH]3)c2)c1,7.79%

row,Structure (SMILES),inhibition
1,COc1ccc(N2CCN(CCCCNC(=O)c3ccc(NC(=O)c4ccc(Cl)c(Cl)c4)cc3)CC2)c(OC)c1,1.65%
2,c1cncc(Oc2ccc(Nc3ccnc4cc(-c5cccc(CNCCN6CCOCC6)c5)ccc34)cc2)c1,1.1%
3,COc1ccc(CN2CCC(C(=O)Nc3cccc(-c4cccc(Cl)c4)c3)CC2)cc1O,6.49%
4,CCC1(CC)N=C(N)N=C(N)C1c1ccc(Cl)c(Cl)c1 (stereo not given),0.44%
5,O=C(Cc1ccc(NC(=O)c2ccc(O)c(-c3ccc(Cl)c(Cl)c3)c2)cc1)NCc1cccc(C(F)(F)F)c1,1.16%
6,OC1(C(F)(F)F)CC(c2ccccc2)=NN1c1nncc(-c2ccccc2)n1 (stereo not given),1.18%
7,CN1CCN(c2ccc(Nc3nccc(-c4cnn5ncccc45)n3)cc2Cl)CC1,83.8%
8,CC(C)(C)c1ccc(-c2csc(NC(=O)CC(c3ccccc3)c3ccccc3)n2)cc1,2.07%
9,CC(C)(C)c1ccc(CN2CCC(CNC(=O)c3cc(-c4ccccc4)nc4ccccc34)CC2)cc1,-1.73%
10,Cc1cc(=O)[nH]c(-n2nc(C)cc2NC(=O)C2(c3ccc(Cl)cc3)CCCC2)n1,53.5%
11,Cn1cnc2c(Nc3ccncc3)nc(-c3ccc4c(c3)OCO4)nc21,3.95%
12,Cc1nc2nc(N)nc(N)c2c(C)c1Cc1ccc(O)cc1,4.5%
13,CC(CNC(=O)[C@H]1CNCCN1C(=O)CCCc1ccccc1)c1ccccc1 (stereo not given in full),-0.23%
14,CC(C)CC(=O)N1CCNC[C@@H]1C(=O)NCCSCc1c(F)cccc1Cl,4.3%
15,COc1cc(CNCCCNc2nc3ncccc3[nH]2)c2[nH]cc(Br)c2c1,21.6%
16,CSc1cccc(NC(=O)Nc2ccc(I)c(OCCN(C)C)c2)c1,3.56%
17,Fc1ccc2[nH]c(-c3cccc(-c4ccc(CN5CCC(CCN6CCCCC6)CC5)cc4)c3)nc2c1,10.4%
18,Cc1nc(O)c2c(ccc3ccc(CNc4ccc(C(=O)N[C@@H](CCC(=O)O)C(=O)O)cc4)cc32)n1,1.05%
19,COc1ccc2nccc([C@@H](O)CN3CCC(NC(=O)c4ccc(C5(C(F)(F)F)N=N5)cc4)CC3)c2c1,40.7%
20,O=C(Nc1ccc(Cl)cc1)N[C@H]1CCN(Cc2ccc(OCCCN3CCCCC3)cc2)C1,0.1%
